Data reported in PubChem BioAssay.
The source made the active and inactive calls.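 The calls were made as follows, unless noted: active = compound raises insulin release from rat beta cells at 5 mM glucose, no numeric limit stated; inactive = the rest.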

Legend:
[1] = stimulators of insulin release from INS-1E, primary screen, cell-based, 5 mM glucose, NPC library (AID 1117329); settings: rat INS-1E insulin secretion, at 10 µM, stronger effect = higher value
[2] = growth inhibition of GSK3B-pretreated HCT116 cells – cell-based, CellTiter-Glo, 0.2 to 20 µM (AID 1117336;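 active = compounds lowering colon cancer cell viability after pretreatment blocking the GSK3B kinase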); settings: HCT116 viability after GSK3B inhibitor, at 20 µM, stronger effect = higher value
[3] = inhibition of endothelial tube formation, primary screen, imaging, VEGF stimulated, CD31 staining, tube area, NPC library (AID 1117340;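 active = compound that reduces growth-factor-driven endothelial tube area in a mixed cell culture, no cutoff stated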); settings: VEGF-stimulated ADSC/ECFC co-culture, at 10 µM, stronger effect = higher value
[4] = glucagon-like peptide 1 release enhancers, primary assay, NCI-H716 cell line, NPC library (AID 1117341;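 active = compound raises GLP1 secretion from the human gut endocrine cells, with no numeric limit stated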); settings: NCI-H716 cells, at 10 µM, stronger effect = higher value
[5] = HCT116 colon cancer cell growth inhibition, primary screen, CellTiter-Glo luminescence, NPC library (AID 1117342;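 active = compounds that lower survival of HCT116 colon cancer cells in the luminescence readout, no numeric limit stated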); settings: at 20 µM (top of the series)
[6] = CellTiter-Glo luminescent readout of SW480 viability loss, NPC library primary (AID 1117343;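 active = compounds that lower viability of the colon cancer cells in the luminescence readout, with no numeric limit stated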); settings: CellTiter-Glo luminescence; at 20 µM (top of the series)
[7] = decreased DLD-1 cellular survival, CellTiter-Glo luminescent readout, NPC compound collection, primary HTS (AID 1117346;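 active = compounds that lower survival of DLD-1 colon cancer cells in the luminescence readout, no cutoff given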); settings: DLD-1 viability, CellTiter-Glo luminescence; at 20 µM (top of the series)
[8] = biological target: 6-phosphogluconate dehydrogenase, decarboxylating (Homo sapiens) (UniProt P52209); experiment: 6PGD enzyme inhibitors, primary screen, biochemical, human, recombinant enzyme, NADPH absorbance (AID 1159550;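 active = at least 20% inhibition of 6-phosphogluconate dehydrogenase activity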); settings: recombinant 6PGD, NADPH absorbance 341 nm; at 10 µM; stronger effect = higher value
[9] = differential killing of epithelial or mesenchymal cells, primary screen, imaging, PC-3E GFP, TEM4-18 mCherry, co-culture (AID 1345086;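 active = compounds killing one labelled cell type while sparing the other, by normalised counts and ratio limits, not self-fluorescent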;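 as to all read-outs here: cells exposed to compound for 72 h before imaging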;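 as to red/green cell ratio (normalised): normalised mesenchymal count divided by normalised epithelial count so high means epithelial killing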); settings: imaging cell counts, at 1 µM; for red/green cell ratio (normalised): actives lie on both sides, counts scaled to control wells, 1 = unselective
[10] = measured here: epithelial PC-3E GFP cell survival
[11] = measured here: mesenchymal TEM4-18 mCherry cell survival

Sequence of 6-phosphogluconate dehydrogenase, decarboxylating (Homo sapiens) (P52209 whole entry, looked up): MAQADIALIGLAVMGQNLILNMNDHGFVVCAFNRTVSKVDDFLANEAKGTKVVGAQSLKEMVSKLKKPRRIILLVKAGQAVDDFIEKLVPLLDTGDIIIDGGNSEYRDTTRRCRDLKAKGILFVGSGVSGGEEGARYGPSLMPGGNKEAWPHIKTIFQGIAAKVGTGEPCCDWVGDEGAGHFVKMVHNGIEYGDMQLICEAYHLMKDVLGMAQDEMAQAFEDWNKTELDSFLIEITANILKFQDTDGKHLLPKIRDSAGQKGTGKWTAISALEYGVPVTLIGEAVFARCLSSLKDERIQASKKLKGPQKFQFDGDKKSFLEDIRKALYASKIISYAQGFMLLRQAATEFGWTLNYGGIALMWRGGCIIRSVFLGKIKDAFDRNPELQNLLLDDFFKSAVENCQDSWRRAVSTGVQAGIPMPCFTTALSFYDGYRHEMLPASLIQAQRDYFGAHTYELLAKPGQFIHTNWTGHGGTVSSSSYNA

SMILES | insulin secretion stimulation [1] | viability decrease [2] | tube area decrease [3] | GLP1 secretion stimulation [4] | inhibition of viability [5] | viability decrease (inhibition) [6] | viability decrease (inhibition) [7] | inhibition [8] | red/green cell ratio (normalised) [9] | normalised cell number [9, 10] | normalised cell number [9, 11]
Cc1cc(C)cc(OCC2CNC(=O)O2)c1 (stereo not given) | -0.5% (inactive) | 4.3% (inactive) | 12.5% (inactive) | -1.5% (inactive) | 3.1% (inactive) | 13.1% (inactive) | 6% (inactive) | 3.16% (inactive) | 1.5 (inactive) | 0.43 | 0.64
CC(Cc1cccc(C(F)(F)F)c1)NCCOC(=O)c1ccccc1 (stereo not given) | 3% (inactive) | -38.7% (inactive) | 0.6% (inactive) | 2.6% (inactive) | 18.1% (inactive) | 51.4% (active) | 28.7% (inactive) | 16.1% (inactive) | 0.76 (inactive) | 1.26 | 0.95
CCCCCCCCCCCCCCCCCCOCC(O)CO (stereo not given) | 1.3% (inactive) | -5.2% (inactive) | 7.6% (inactive) | 30.1% (active) | -10.7% (inactive) | 4.8% (inactive) | -8.8% (inactive) | -2.18% (inactive) | 1 (inactive) | 0.96 | 0.96
CCOC(=O)c1ccc(N)cc1 | -1% (inactive) | 5.65% (inactive) | 4% (inactive) | -0.6% (inactive) | 7.6% (inactive) | 87.8% (active) | 18.2% (inactive) | -17.7% (inactive) | 1.23 (inactive) | 1.07 | 1.31
CCCC(C(=O)OCCN(CC)CC)(c1ccccc1)c1ccccc1 | 5.7% (inactive) | 52.5% (active) | 9.6% (inactive) | 11.5% (inactive) | 86.3% (active) | 76.5% (active) | 62.5% (active) | 3.92% (inactive) | 1.41 (inactive) | 0.9 | 1.28
O=C(O)CCNC(=O)c1ccccc1 | -1% (inactive) | 6.3% (inactive) | -2% (inactive) | -0.3% (inactive) | -7.2% (inactive) | -1.3% (inactive) | 6.4% (inactive) | 2.23% (inactive) | 0.71 (inactive) | 1.22 | 0.87
CC(C)NNC(=O)c1ccncc1 | -2.5% (inactive) | -3.15% (inactive) | 5.7% (inactive) | 0.4% (inactive) | 4.9% (inactive) | 34.8% (inactive) | 7.6% (inactive) | -0.838% (inactive) | 0.73 (inactive) | 1.3 | 0.95
COCCc1ccc(OCC(O)CNC(C)C)cc1 (stereo not given) | 5.6% (inactive) | -27.4% (inactive) | -8.1% (inactive) | -3.5% (inactive) | 12.1% (inactive) | 17.2% (inactive) | -6.3% (inactive) | -13.3% (inactive) | 0.71 (inactive) | 1.33 | 0.95
CN(C)CCC(c1ccccc1)c1ccccn1 (stereo not given) | 1.3% (inactive) | -40.9% (inactive) | 1.9% (inactive) | 1.5% (inactive) | 3.55% (inactive) | 12.1% (inactive) | -7.2% (inactive) | -0.335% (inactive) | 1.11 (inactive) | 0.86 | 0.95
C=Cc1c(C)c2cc3[nH]c(cc4nc(cc5nc(cc1[nH]2)C(C)=C5CCC(=O)O)C(CCC(=O)O)=C4C)c(C)c3C=C | -1.6% (inactive) | 37.8% (inactive) | -597% (inactive) | 117% (active) | 73.5% (active) | 120% (active) | 93% (active) | 16.8% (inactive) | 1.18 (inactive) | 0.8 | 0.95
CN1CCCN=C1COC(=O)C(O)(c1ccccc1)C1CCCCC1 (stereo not given) | 16.3% (inactive) | -83% (inactive) | -29% (inactive) | 4.8% (inactive) | 19.6% (inactive) | 67.3% (active) | 33.9% (inactive) | 6.35% (inactive) | 1.18 (inactive) | 1.21 | 1.43
CC(=O)OC(C)C[N+](C)(C)C (stereo not given) | -0.3% (inactive) | -1.9% (inactive) | 4.4% (inactive) | 5.7% (active) | -6.13% (inactive) | -21.3% (inactive) | -8.2% (inactive) | 19.2% (inactive) | 1.16 (inactive) | 0.97 | 1.13
CC(=O)Nc1ccc(S(=O)(=O)Nc2ccc([N+](=O)[O-])cc2)cc1 | -0.2% (inactive) | 9.9% (inactive) | 18.2% (inactive) | 3.6% (inactive) | -1.57% (inactive) | 11.5% (inactive) | -3.8% (inactive) | 0.544% (inactive) | 0.81 (inactive) | 1.34 | 1.08
Cc1ccnc(NS(=O)(=O)c2ccc(N)cc2)n1 | -0.3% (inactive) | 9.35% (inactive) | -12.6% (inactive) | 2.1% (inactive) | 2.4% (inactive) | 31.8% (inactive) | 7.5% (inactive) | 2.58% (inactive) | 1.35 (inactive) | 0.98 | 1.33
O=C1C(O)=C(O)C(=O)C(O)=C1O | 1.9% (inactive) | -21% (inactive) | -10.5% (inactive) | -1.5% (inactive) | -0.4% (inactive) | 27.9% (inactive) | 23.1% (inactive) | 10.5% (inactive) | 1.1 (inactive) | 1.02 | 1.12
Nc1ccc(C(=O)Oc2ccccc2)c(O)c1 | 0.9% (inactive) | -26.7% (inactive) | 4.5% (inactive) | 0.7% (inactive) | 3% (inactive) | -17.2% (inactive) | 17.2% (inactive) | -7.23% (inactive) | 1.06 (inactive) | 0.61 | 0.65
O=C(O)c1cc(=O)c2ccccc2o1 | -2.1% (inactive) | -1.35% (inactive) | -2.1% (inactive) | 3.7% (inactive) | -9.2% (inactive) | 6.8% (inactive) | 1.75% (inactive) | -2.11% (inactive) | 0.88 (inactive) | 0.88 | 0.78
NC(=O)NC1NC(=O)NC1=O (stereo not given) | -2.3% (inactive) | -10.1% (inactive) | 1.2% (inactive) | -1.2% (inactive) | 8% (inactive) | 0.3% (inactive) | -6.65% (inactive) | 4.15% (inactive) | 1.05 (inactive) | 1.06 | 1.11
CCN(CCCCOC(=O)c1ccc(OC)c(OC)c1)C(C)Cc1ccc(OC)cc1 (stereo not given) | 49.6% (active) | -125% (inactive) | 23.2% (inactive) | 0.3% (inactive) | 26.7% (inactive) | 20% (inactive) | 8% (inactive) | -12.1% (inactive) | 1.1 (inactive) | 0.88 | 0.97
Oc1cc(O)c2c(c1)O[C@H](c1ccc(O)c(O)c1)[C@H](O)C2 | -0.7% (inactive) | 14.4% (inactive) | -6.6% (inactive) | -3.1% (inactive) | 1.73% (inactive) | -72.1% (inactive) | -2% (inactive) | -5.84% (inactive) | 0.83 (inactive) | 1.07 | 0.89
COc1ccccc1OCC(O)CO (stereo not given) | -0.3% (inactive) | -2.1% (inactive) | -23.8% (inactive) | 1.3% (inactive) | -1.2% (inactive) | 17.6% (inactive) | -4.85% (inactive) | 12.6% (inactive) | 1.05 (inactive) | 1.11 | 1.17
Cc1cc(N)c2ccccc2[n+]1CCCCCCCCCC[n+]1c(C)cc(N)c2ccccc21 | -0.4% (inactive) | 85.5% (active) | 106% (active) | -0.6% (inactive) | 74.9% (active) | 83% (active) | 85.1% (active) | 4.29% (inactive) | 0.87 (inactive) | 1.15 | 1
Cc1cc(O)cc(C)c1Cl | 2% (inactive) | -11% (inactive) | -5.3% (inactive) | -2% (inactive) | 18.1% (inactive) | 28.5% (inactive) | 9.3% (inactive) | 0.336% (inactive) | 1.31 (inactive) | 0.7 | 0.93
CC1(C)OC(=O)NC1=O | 0.6% (inactive) | -28.6% (inactive) | 2.9% (inactive) | -6.6% (inactive) | 17.4% (inactive) | 11.1% (active) | -3.2% (inactive) | 10.2% (inactive) | 1.18 (inactive) | 1.2 | 1.41
CCCc1ncc(C[n+]2ccccc2C)c(N)n1 | 0.95% (inactive) | -5.4% (inactive) | 6.7% (inactive) | 0.7% (inactive) | -12.5% (inactive) | -33.4% (inactive) | -13.4% (inactive) | -3.15% (inactive) | 0.95 (inactive) | 1.35 | 1.28
O=C1c2ccccc2C(=O)C1c1ccccc1 | -1.2% (inactive) | -5.45% (inactive) | -11% (inactive) | 2.1% (inactive) | -1% (inactive) | 1.3% (inactive) | -4.85% (inactive) | 8.94% (inactive) | 1.05 (inactive) | 1.09 | 1.15
CCn1cc(C(=O)O)c(=O)c2cc3c(cc21)OCO3 | -1.3% (inactive) | -16% (inactive) | 12.1% (inactive) | -1.5% (inactive) | -19.5% (inactive) | 8.3% (inactive) | 7.15% (inactive) | 15.6% (inactive) | 1.09 (inactive) | 1.15 | 1.25
O=C1c2c(O)cccc2Cc2cccc(O)c21 | 0.8% (inactive) | 38.5% (inactive) | 108% (active) | -2.2% (inactive) | 30.9% (inactive) | 61.6% (active) | 53.6% (active) | -1.39% (inactive) | 0.95 (inactive) | 1.25 | 1.19
Cc1ccc(C(=O)c2ccc(CC(=O)O)n2C)cc1 | 0.4% (inactive) | -13.7% (inactive) | -2.5% (inactive) | 3.1% (inactive) | -3.2% (inactive) | -14.3% (inactive) | 4.3% (inactive) | 9.71% (inactive) | 0.9 (inactive) | 1.11 | 1
NC(=NCCCCCCN=C(N)/N=C(\N)Nc1ccc(Cl)cc1)/N=C(\N)Nc1ccc(Cl)cc1 | 36.6% (active) | 120% (active) | 111% (active) | 161% (active) | 125% (active) | 166% (active) | 101% (active) | -5.13% (inactive) | 1.05 (inactive) | 0.89 | 0.93
